The supplement of paper PMC6555819

Assays:
Assay in all cases: PBM binding z-score (relative to random genomic background probes); higher = stronger binding; sequences stand for … in GC…GCGATTGACAGCGTAGAATGAAGG
[1] = tested on: FXR:RXRa (NR concentration 270 nM, RXRa partner concentration 90 nM)
Outline: (§1)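 Scanned fluorescence from custom Agilent 4×180K protein-binding microarrays was regression-normalized. Binding z-scores use random background probes as reference. Ligand-free nuclear receptor dimers were incubated on the arrays for 1 h and detected with antibodies against each partner (one per run).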

[2] = tested on: LXRa:RXRa (NR concentration 270 nM, RXRa partner concentration 90 nM)
Outline: as §1

[3] = tested on: LXRa homodimer (NR concentration 270 nM)
Outline: as §1

[4] = tested on: LXRb:RXRa (NR concentration 270 nM, RXRa partner concentration 90 nM)
Outline: as §1

[5] = tested on: LXRb homodimer (NR concentration 270 nM)
Outline: as §1

[6] = tested on: PPARa:RXRa (NR concentration 270 nM, RXRa partner concentration 90 nM)
Outline: as §1

[7] = tested on: PPARg:RXRa (NR concentration 180 nM, RXRa partner concentration 90 nM)
Outline: as §1

[8] = tested on: PPARg:RXRa 270nM:90nM, anti-RXR (NR concentration 270 nM, RXRa partner concentration 90 nM)
Outline: as §1

[9] = tested on: PPARg:RXRa 30nM:10nM, anti-RXR (NR concentration 30 nM, RXRa partner concentration 10 nM)
Outline: as §1

[10] = tested on: PPARg:RXRa 90nM:30nM, anti-RXR (NR concentration 90 nM, RXRa partner concentration 30 nM)
Outline: as §1

[11] = tested on: PPARg:RXRa DBDmut IVT, anti-RXR (DBD mutation: RXRa K156A/R161A, NR concentration 270 nM, RXRa partner concentration 90 nM)
Outline: as §1

[12] = tested on: PPARg:RXRa IVT, anti-PPARg (NR concentration 270 nM, RXRa partner concentration 90 nM)
Outline: as §1

[13] = tested on: PPARg DBDmut:RXRa IVT, anti-PPARg (DBD mutation: PPARg1 K132A/R137A, NR concentration 270 nM, RXRa partner concentration 90 nM)
Outline: as §1

[14] = tested on: PPARg DBDmut IVT, anti-PPARg (DBD mutation: PPARg1 K132A/R137A, NR concentration 270 nM)
Outline: as §1

[15] = tested on: PPARg homodimer (NR concentration 180 nM)
Outline: as §1

[16] = tested on: PXR:RXRa (NR concentration 270 nM, RXRa partner concentration 90 nM)
Outline: as §1

[17] = tested on: PXR homodimer (NR concentration 270 nM)
Outline: as §1

[18] = tested on: RARa:RXR (NR concentration 270 nM, RXRa partner concentration 90 nM)
Outline: as §1

[19] = tested on: RARa homodimer (NR concentration 270 nM)
Outline: as §1

[20] = tested on: RARb:RXRa (NR concentration 270 nM, RXRa partner concentration 90 nM)
Outline: as §1

Sequence	PBM binding z-score [1]	PBM binding z-score [2]	PBM binding z-score [3]	PBM binding z-score [4]	PBM binding z-score [5]	PBM binding z-score [6]	PBM binding z-score [7]	PBM binding z-score [8]	PBM binding z-score [9]	PBM binding z-score [10]	PBM binding z-score [11]	PBM binding z-score [12]	PBM binding z-score [13]	PBM binding z-score [14]	PBM binding z-score [15]	PBM binding z-score [16]	PBM binding z-score [17]	PBM binding z-score [18]	PBM binding z-score [19]	PBM binding z-score [20]
TCATATAGGTAAATGCTAGGTGAAAGTACGATCT	1.24	0.992	0.296	0.731	0.0256	1.6	1.69	2.52	3.66	3.19	3.93	3.03	1.24	1.57	0.891	0.968	0.678	1.38	1.13	0.64
CCTAGTTGGTCAGGAGGTAACACACCGGATATGA	0.273	0.0725	0.325	0.204	-0.0466	0.433	0.902	1.08	0.0146	0.419	0.719	1.36	0.594	0.266	1.37	0.0397	0.446	0.422	1.49	0.781
GCTTGCGGGTCAAAGGTTATAGCATGAATAGAAT	7	5.1	0.347	5.46	-0.491	7.24	11.2	9.57	9.43	9.99	6.08	6.75	0.506	0.0418	2.11	6.07	0.118	7.94	0.537	4.53
TCGCCTAGGTCATTGGGCCAGTATAGTACGCATC	4.27	2.83	0.548	2.4	-0.239	3.61	3.1	3.57	2.21	2.73	3.09	3.38	-0.283	-0.432	1.52	1.74	0.00603	2.24	-0.44	3.66
CCTTACGGGTCACTCCAGGTTAAAGCATCGGAGT	5.18	7.96	2.58	5.93	0.173	4.59	3.59	4.06	1.02	2.86	2.31	3.73	-0.0185	-0.224	2.3	5.3	0.114	4.1	0.271	3.67
CCGAGTAGGTTATGGGGCCTTCAGGCAACGGTGA	0.0359	0.107	-0.191	0.353	-0.362	1.33	1.43	2.56	0.26	1.58	3.11	2.85	-0.856	-1.59	0.629	-0.268	-0.427	0.0801	0.0148	0.668
ATCTCTAGGTAAAACTTCAGTGAATCCCGAGGAT	0.0366	0.047	-0.183	-0.182	0.628	0.249	0.323	0.56	0.176	0.539	1.85	1.8	1.22	0.94	-0.0625	-0.0735	0.231	-0.12	0.676	0.128
TCTTGCAGATCAACAGGAGGTTAAGAAAGATCGA	-0.0407	0.769	0.0202	0.679	-0.645	1.11	-0.141	0.718	1.89	1.63	0.996	0.188	0.472	0.407	-0.378	0.713	-0.172	0.812	-0.193	0.489
GCAGACAGGTGAAACGCAGGTAACCCAGGGTGGC	-0.174	-0.00229	-0.737	-0.377	-1.23	0.855	0.586	-0.135	-0.728	-0.633	0.158	0.862	-0.147	-0.879	-0.777	-0.365	-0.8	0.305	-1.34	0.601
CCTACTGGGCCAGCAGGTCATTGATATCAACGTT	0.852	0.958	0.496	1.21	-0.78	2.51	2.26	2.84	1.09	2.63	3.7	4.16	-0.155	-0.528	1.02	1.46	-0.0906	1.8	-0.335	1.88
ATCTCTAGGTAAAGATAGTTCCGTGAATGCAAAT	0.0722	-0.0482	0.14	-0.171	0.352	0.22	0.326	0.273	0.172	0.366	1.2	1.52	1.55	0.949	0.486	-0.0332	0.339	0.23	0.96	-0.0284
GCAGACAGGTCAAACGCAGGTAACTCAGGGTGGC	6.46	4.96	1.47	3.62	0.592	5.06	3.15	3.59	0.933	2.14	2.15	1.91	0.427	-0.842	2	3.06	-0.42	4.18	-0.318	4.17
ACTTACTGGTCAACGAGGTTATAGCACGCGTATA	1.24	1.44	0.897	1.62	0.859	1.88	1.04	1.16	1.29	1.29	1.29	1.65	1.75	1.91	1.38	1.89	0.901	2.03	1.23	2.09
GCTTGTAGATCAAGGCTAAGAAAGACTAAGCTAA	-1.48	-0.741	-0.903	-0.837	-0.875	-0.665	-0.447	-0.418	-0.329	-0.359	0.902	-0.107	-0.0292	-0.466	-1.05	-0.743	-0.42	-0.679	-0.656	-0.482
AGAATGAGCTTAAGATCAGGGAAACAGAATACAT	-0.576	-0.745	-0.372	-0.637	-0.597	-0.434	0.541	-0.0832	0.137	0.036	-0.826	-0.493	0.133	0.568	-0.142	-0.393	-0.0876	0.0208	-0.0937	-0.502
GCTAGCAGGCCATTTGGGTCACACAATGACGGGC	0.201	0.0992	-0.68	0.327	-0.778	1.89	1.2	1.09	-0.147	0.392	2	2.63	-0.238	-0.979	0.139	0.906	0.00293	1.05	-0.205	1.61
TCTAGTTGGTCAAAGATCACACACTCGAAATGCG	1.08	0.894	0.461	1.25	0.389	3.18	5.95	6.52	5.72	6.88	2.51	2.84	1.33	1.22	1.93	1.07	0.547	1.77	0.928	1.3
TAGCCTATGTCATTCAGGGGCCAGTATAGAAAGC	-0.275	-0.326	-0.461	-0.0773	0.117	-0.00609	0.175	-0.205	-0.271	-0.159	0.367	0.511	-0.0468	0.315	-0.12	-0.141	-0.435	0.125	-0.558	0.742
TCTTGTAGAACAATAGAGGTTAAGAAAGTGCGCT	0.656	2.99	0.526	1.58	-0.26	1.92	0.287	1.7	2.64	2.2	1.83	1.45	0.641	0.472	-0.0635	3.16	0.538	1.69	0.27	0.777
ACTAGCAGGCCACGGGTCACTCAAGATTAGTCCG	0.933	1.15	-0.0855	1.3	-0.734	2.7	3.18	3.72	1.75	3.53	1.77	3.02	0.251	-0.351	0.555	1.52	-0.598	2.05	-0.386	2.17
ATATGAAGGTTAGCTGGGGTCATTCAGACTAGGC	5.27	6.28	3.34	5.36	1.06	4.7	2.43	3.52	1.14	2.37	1.16	2.19	0.859	1.21	2.53	6.56	5	5.87	1.42	3.55
CGAACTAGGTCATTGACAGGAAAGTGAATAGTAA	4.94	2.6	0.115	2.01	-0.078	4.67	7.36	6.32	3.65	5.55	7.79	8.25	2.11	2.92	1.37	1.37	0.599	2.02	0.0841	3.59
TCATATAGATAAAGGTGAAAGTCGAACGATATGA	0.837	1.1	0.162	1.26	0.134	2.57	2.33	3.51	4.36	4.09	2.13	1.9	1.06	1.29	1.18	0.893	-0.0494	1.43	0.832	1.61
TCTATTAGTTGATTAGGGCCACCGAAACAGCGGA	0.951	0.434	0.125	0.653	0.614	0.786	-0.0833	1.9	3.63	2.7	1.82	0.608	0.893	0.609	0.28	0.517	0.469	0.615	1.05	0.596
CCGACTGGGGCAGACAGGTTACCATACCATCCGG	-0.305	-0.476	-0.144	-0.341	-0.833	0.114	0.832	0.0365	-0.675	-0.262	1.38	1.47	0.134	-1.89	-0.172	-0.453	-0.382	-0.441	-0.217	0.69
ATCTCTAGATAAAGTTCAGTGAAAGATCGATAGA	0.465	1.1	1.05	0.684	0.314	1.48	2.39	3.45	1.46	3.1	-0.492	0.294	0.931	0.898	0.994	1.36	1.39	0.786	1.06	2.17
CGAACGAGCGCATGAGTTGATAGCAAATGCCGAT	-0.525	-0.575	-0.486	-0.865	-1.12	-1.7	0.405	-0.647	-0.312	-0.44	-0.785	-0.827	-0.939	-1.33	-2.16	-0.509	-0.275	-0.304	-0.678	-1.03
CATACAGGGTCAGCTGGGCCAGAGTAGGGACGGC	4.32	3.28	-0.0929	2.08	0.0372	4.46	2.85	3.35	0.594	2.16	1.23	2.66	0.246	0.292	1.52	2.22	-0.145	2.81	0.258	4.08
ACTCGGAGGACAACGGTCAGAGCTACGCCAGTGA	0.0223	-0.221	-0.37	-0.773	-0.828	-0.354	0.852	0.638	-0.439	0.354	0.208	0.015	-0.698	-0.749	-0.201	-0.539	-0.446	-0.355	0.128	2
